{
  "source": "PubChem BioAssay (EPA / NIEHS)",
  "key": {"[1]": {"target": "Estrogen receptor (Homo sapiens) (UniProt P03372)", "sequence (P03372 whole entry, looked up, the tested form may be a part)": "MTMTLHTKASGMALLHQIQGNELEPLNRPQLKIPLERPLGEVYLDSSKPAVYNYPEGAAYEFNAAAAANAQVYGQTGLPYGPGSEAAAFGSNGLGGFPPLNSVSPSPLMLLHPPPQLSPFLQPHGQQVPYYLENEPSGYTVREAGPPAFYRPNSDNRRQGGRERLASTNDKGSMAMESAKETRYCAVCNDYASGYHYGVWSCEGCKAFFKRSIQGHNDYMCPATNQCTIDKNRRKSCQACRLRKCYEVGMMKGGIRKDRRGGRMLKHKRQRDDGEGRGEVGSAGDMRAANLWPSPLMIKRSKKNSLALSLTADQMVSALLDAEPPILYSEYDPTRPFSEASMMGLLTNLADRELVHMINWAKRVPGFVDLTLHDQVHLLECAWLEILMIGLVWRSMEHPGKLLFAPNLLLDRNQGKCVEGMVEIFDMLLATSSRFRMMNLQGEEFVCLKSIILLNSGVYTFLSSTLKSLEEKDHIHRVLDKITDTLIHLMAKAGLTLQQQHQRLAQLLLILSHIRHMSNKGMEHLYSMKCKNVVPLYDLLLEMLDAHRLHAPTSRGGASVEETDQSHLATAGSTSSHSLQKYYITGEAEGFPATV", "experiment": "OT_ER_ERaERa_1440: Odyssey Thera (OT) 24-hour HEK293T Protein-Complementation Assay for Estrogen Receptor-alpha/-alpha Homodimer (AID 2283349);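 note: hits raise fluorescence above DMSO for agonists and antagonists alike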", "summary_of_the_method": "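Protein-fragment complementation between two human ERα ligand-binding domains (aa 310-547) in stably transfected HEK293T cells was monitored after 24 h treatment, using fluorescence intensity relative to vehicle controls.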"}, "[2]": {"target": "Estrogen receptor (Homo sapiens) (UniProt P03372)", "experiment": "OT_ER_ERaERa_0480: Odyssey Thera (OT) 8-hour HEK293T Protein-Complementation Assay for Estrogen Receptor-alpha/-alpha Homodimer (AID 2283351);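 note: rise in fluorescence from reassembled reporter fragments on ERα LBD homodimer in nucleus or whole cell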", "summary_of_the_method": "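The readout is complementation of fragments fused to the human ER alpha ligand-binding domain (aa 310-547), stably expressed in HEK293T cells. After 8 h of exposure, the increase in nuclear/cytoplasmic fluorescence was measured by laser scanning cytometry and fitted relative to DMSO.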"}, "[3]": {"target": "Estrogen receptor (Homo sapiens) (UniProt P03372)", "experiment": "OT_ERa_GFPERaERE_0480: Odyssey Thera (OT) 8-hour HeLa Transcription Induction Assay for Estrogen Receptor (AID 2283381; active = hit-call score of the fitted dose curve at least 0.9, where 1 is the maximum; inactive = score below 0.9)", "summary_of_the_method": "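HeLa cells expressing GFP reporter under estrogen response element, imaged 8 h after dosing. GFP induction quantified by high-content fluorescence microscopy image analysis; gain of signal fitted versus DMSO.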"}, "[4]": {"target": "Estrogen receptor (Homo sapiens) (UniProt P03372)", "experiment": "OT_ERa_GFPERaERE_0120: Odyssey Thera (OT) 2-hour HeLa Transcription Induction Assay for Estrogen Receptor (AID 2283382)", "summary_of_the_method": "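HeLa cells were dosed for 2 h, then GFP reporter induction was quantified by fluorescence microscopy with high-content image analysis. Gain of signal fitted against DMSO baseline.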"}, "[5]": {"experiment": "TOX21_PR_LUC_Followup_Antagonist_viability: Viability Assessment in the Tox21 HEK293 Progesterone Receptor (PR) Antagonism Luciferase Follow-Up Assay (AID 2283940)", "summary_of_the_method": "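HEK293-PR-A-luc cells kept in charcoal-stripped FBS medium were plated 5 h before compound addition, then exposed 16 h at 37C; viability read as cellular ATP by luciferase luminescence, loss of signal indicating cytotoxicity.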"}, "[6]": {"experiment": "TOX21_PR_LUC_Followup_Agonist_viability: Viability Assessment in the Tox21 HEK293 Progesterone Receptor (PR) Agonism Luciferase Follow-Up Assay (AID 2283941);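 note: loss of signal means cytotoxicity so actives lower viability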", "summary_of_the_method": "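HEK293-PR-A-luc cells, kept in 10% charcoal-stripped FBS medium, were treated with compounds for 16 h at 37C. Viability read as cellular ATP by luciferase-coupled luminescence; loss of signal indicates cytotoxicity.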"}, "[7]": {"experiment": "CCTE_Mundy_HCI_hN2_NOG_NeuriteCount: CCTE's Neurite Outgrowth Assay in human hN2 cells for Neurite Count, Mundy Lab (AID 2284219)", "summary_of_the_method": "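In this morphology assay, hNP1-derived neurons received test chemical 2 h post-plating and were fixed two days later in warm paraformaldehyde/sucrose containing Hoechst 33342. Neurites, labelled by rabbit anti-βIII-tubulin (1:800) and Alexa Fluor-488 (1:500), were counted automatically.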"}, "[8]": {"experiment": "CCTE_Mundy_HCI_hN2_NOG_NeuriteLength: CCTE's Neurite Outgrowth Assay in human hN2 cells for Neurite Length, Mundy Lab (AID 2284220)", "summary_of_the_method": "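Plate hNP1-derived neurons, then add chemical 2 h later as a 1/10 dilution. Stain with anti-βIII-tubulin then Alexa Fluor-488 secondary, and image automatically to measure neurite length.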"}, "[9]": {"experiment": "CCTE_Mundy_HCI_hN2_NOG_NeuronCount: CCTE's Neurite Outgrowth Assay in human hN2 cells for Neuron Count, Mundy Lab (AID 2284221)", "summary_of_the_method": "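Read-out is the number of betaIII-tubulin-positive neurons imaged by automated high-content analysis, with DMSO as negative control.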"}, "[10]": {"experiment": "CCTE_Mundy_HCI_Cortical_NOG_NeuronCount: CCTE's Neurite Outgrowth Assay in rat cortical cells for Neuron Count, Mundy Lab (AID 2284236);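 note: cells exposed to compound for about 48 hours before fixation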", "summary_of_the_method": "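Read-out: neuron number by high-content imaging of betaIII-tubulin (Alexa Fluor-488) and Hoechst-labelled rat primary cortical cells.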"}, "[11]": {"experiment": "CCTE_Mundy_HCI_Cortical_Synap_Neur_Matur_NeuronCount: CCTE's Synaptogenesis and Neurite Maturation Assay in rat cortical cells for Neuron Count, Mundy Lab (AID 2284242)", "summary_of_the_method": "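Rat primary cortical cells, AraC added at DIV 5, dosed with media change from DIV 7 to DIV 12. Fixed, Hoechst-stained and immunolabelled for MAP2 and synaptophysin; neuron number counted by high-content imaging, loss fitted versus DMSO.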"}},
  "note": "Results filed as inconclusive are left out. The source made the active and inactive calls. Rule for the calls, unless noted: active = hit-call score of the fitted dose curve at least 0.9, where 1 is the maximum; inconclusive = response in the unintended direction; inactive = score below 0.9.",
  "data": [
    {"smiles": "CCO[Si](CCCN)(OCC)OCC", "values": [
      {"measurement": "outcome", "setting": "[1]", "value": "inactive"},
      {"measurement": "outcome", "setting": "[2]", "value": "inactive"},
      {"measurement": "outcome", "setting": "[3]", "value": "inactive"},
      {"measurement": "outcome", "setting": "[4]", "value": "inactive"}
    ]},
    {"smiles": "Oc1ccc2c(c1)Cc1ccccc1-2", "values": [
      {"measurement": "outcome", "setting": "[5]", "value": "inactive"}
    ]},
    {"smiles": "CC(O)(c1ccc(Cl)cc1)c1ccc(Cl)cc1", "values": [
      {"measurement": "outcome", "setting": "[6]", "value": "inactive"}
    ]},
    {"smiles": "CNCCC(Oc1ccc(C(F)(F)F)cc1)c1ccccc1", "note": "(stereo unspecified)", "values": [
      {"measurement": "AC50", "setting": "[7]", "value": "12.3 µM (active)"},
      {"measurement": "AC50", "setting": "[8]", "value": "12.9 µM (active)"},
      {"measurement": "AC50", "setting": "[9]", "value": "11 µM (active)"},
      {"measurement": "AC50", "setting": "[10]", "value": "16 µM (active)"},
      {"measurement": "AC50", "setting": "[11]", "value": "5.97 µM (active)"}
    ]}
  ]
}
